From PubChem BioAssay
IDE inh = cellular human IDE inhibition; HEK cells, FAbetaB cleavage, fluorescence polarization; inhibition, % at 5.59 µM; 320,000 tested, 0.41% active;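 active = percent inhibition above the average of all tested compounds plus 3 SD, set per screening campaign, cut at about 16% in these data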;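 note: IDE supplied by intact live HEK cells; FP after avidin binding of uncleaved biotin substrate so inhibition keeps polarization high; 0% = DMSO wells and 100% = 60 µM reference IDE inhibitor Ii1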
Exocytosis inh = blocks lytic granule exocytosis | TALL-104 LAMP-1 surface exposure, flow cytometry; cells stimulated with thapsigargin and PMA | inhibition, % at 10 µM | 360,000 tested, 0.66% active | AID 651702;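 active = inhibition above about 55%, limit read from the data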
SKKanGAS inh = blocks kanamycin growth of S. pyogenes SKKanGAS strain; BacTiter-Glo, 6 h; inhibition, % at 7.5 µM; 300,000 tested, 1.3% active; AID 1662;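 active = mean replicate score, as percent of positive control median, at least 50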;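 note: strain carries kanamycin resistance gene driven by streptokinase promoter and grows in 40 µg/ml kanamycin; loss of luminescence reflects streptokinase promoter inhibition or plain growth inhibition; 0% = median of DMSO wells and 100% = positive control at its reference dose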
PP1 inh = PP1-alpha (human) inhibition in PP5 counter-screen; inhibition, % at 6.7 µM; 320,000 tested, 0.9% active; AID 2235; purified PP1alpha, OMFP fluorescence; P62136;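 active = inhibition above the mean inhibition of all tested compounds plus 3 SD, computed separately for each screening campaign, cut at about 15% in these data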
Target sequence (P62136 whole entry, looked up): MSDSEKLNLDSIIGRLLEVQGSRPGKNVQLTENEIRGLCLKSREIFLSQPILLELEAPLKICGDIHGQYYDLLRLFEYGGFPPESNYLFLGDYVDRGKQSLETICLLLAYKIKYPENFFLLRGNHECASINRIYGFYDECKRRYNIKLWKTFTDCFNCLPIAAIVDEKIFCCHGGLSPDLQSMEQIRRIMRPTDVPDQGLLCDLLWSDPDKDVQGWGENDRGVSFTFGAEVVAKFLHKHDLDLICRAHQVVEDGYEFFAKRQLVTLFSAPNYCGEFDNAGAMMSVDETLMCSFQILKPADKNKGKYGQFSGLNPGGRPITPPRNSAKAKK
PP5 primary = blocks human protein phosphatase 5 activity. P53041. purified PP5c, OMFP substrate fluorescence. inhibition, % at 6.7 µM. 320,000 tested, 0.18% active. AID 1987;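 active = inhibition above the campaign's mean inhibition across all tested compounds plus 3 SD, cut at about 9.5% in these data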;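 note: 0% = DMSO only and 100% = 100 µM cantharidin control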
IDE cell activ = boosts human insulin-degrading enzyme activity in HEK cells; activation, % at 5.96 µM; FAbeta-B cleavage, fluorescence polarization; 0% vehicle, 100% cell-free pure enzyme wells; P14735; 340,000 tested, 0.073% active;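 active = activation above the mean of all tested compounds plus 3 SD, set per screening campaign, cut at about 17% in these data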
* hit, by the source's call; x = no result shown. Compounds with a hit are over-represented: about 2.8% of the library has one in this group of screens.

SMILES	IDE inh	Exocytosis inh	SKKanGAS inh	PP1 inh	PP5 primary	IDE cell activ
COc1cccc(/C=N/NC(=O)c2cc(-c3cccn3C)n[nH]2)c1O	4	-1	0	16*	3	4
CC[C@@H]1C/C=C\Cc2ccccc2[C@H](C(=O)C[C@H](O)CC(C)=O)OC1=O	5	0	x	x	x	-1
CCCNC(=O)C(Cc1ccc(F)cc1)NC(=O)c1ccccc1 (centres undefined)	12	-1	x	-5	1	-2
Cc1cc(C)c(Nc2cc(S(=O)(=O)O)c(N)c3c2C(=O)c2ccccc2C3=O)c(C)c1	-6	-12	x	25*	8	14
COc1cc(/C=C/C(=O)OCC(=O)c2ccc(OC(F)F)cc2)ccc1O	4	67*	x	x	x	3
CCOC(=O)c1cnc(-n2cc(C)cn2)nc1Nc1ccccc1OCC	3	-2	90*	8	2	2
CC(=O)Nc1ccc(NC(=O)C(C)Oc2ccc(Cl)cc2Cl)cc1 (centres undefined)	-1	-7	0	-1	0	6
N#C/C(=C(\O)c1cc(Cl)sc1Cl)c1nc2ccccc2[nH]1	1	0	-6	0	1	4
O=C1/C(=C/c2ccccc2)CCc2ccc(Cl)nc21	x	-6	x	x	x	4
O=C(Nc1nc(-c2ccccn2)cs1)c1cc2ccccc2o1	7	-1	104*	10	-2	-6
CC(=O)OC[C@]12CC[C@H]3[C@@](C)(CC[C@H]4C(C)(C)CCC[C@]34C)[C@@H]1CC(C1=CC(=O)OC1O)O2 (some centres undefined)	x	86*	x	x	x	x
CN(Cc1ccccc1)S(=O)(=O)c1ccc(Cl)c(C(=O)N2CCOCC2)c1	x	-9	x	x	x	x
CCCCCCCC/C=C\CCCCCCCC(=O)O	-1	3	2	3	0	0
Cc1cccc(NC(=O)CNC(=O)COc2cc(F)ccc2[N+](=O)[O-])c1C	1	0	2	-3	0	3
Cc1nc2ccc(S(=O)(=O)NCC(=O)NCCc3ccc(Cl)cc3)cc2s1	-1	-1	-9	-2	0	2
COc1cc(/C=C2\SC(=S)N(CCC(=O)Nc3cccc(O)c3)C2=O)cc(OC)c1OC	0	85*	57*	6	1	1
O=C(N/N=C1\CC2CC=CC12)c1ccc(Br)cc1 (centres undefined)	3	-2	-5	-3	2	2
COc1cccc(/C=N/n2c(N)c(S(=O)(=O)c3cccs3)c3nc4ccccc4nc32)c1OC	3	1	21	-3	0	10
CCCCNC(=O)c1sc(=S)n2c1[nH]c(=O)c1ccccc12	2	0	54*	2	0	5
COc1ccc(-c2cc(C(=O)NCC(c3ccccc3)N(C)C)c3ccccc3n2)cc1OC (centres undefined)	1	6	2	0	1	-3
COc1ccc2cc(C(=O)/C=C/c3cc(OC)c(O)c(OC)c3)ccc2c1	7	39	69*	0	3	-9
Nc1ccc(NC(=O)c2ccc(C(=O)Nc3ccc(N)cc3)cc2)cc1	2	-5	-7	16*	1	-1
C/C(=N/NC(=O)c1cccs1)c1c(C)[nH]n(-c2nc3ccccc3s2)c1=O	-1	1	55*	4	2	5
COCC(=O)Nc1nc2ccccc2s1	4	7	5	2	0	-1
N/C(=N\N=C/c1ccc(F)cc1)N/N=C\c1ccc(F)cc1	4	61*	-15	16*	5	-4
SMILES	IDE inh	Exocytosis inh	SKKanGAS inh	PP1 inh	PP5 primary	IDE cell activ
CCn1c(=O)c([N+](=O)[O-])c(N2CCSCC2)c2ccccc21	5	18	10	1	1	-2
O=C(NC(CO)Cc1ccc([N+](=O)[O-])cc1)C(Cl)Cl (centres undefined)	1	0	97*	2	5	1
Cc1ccc(/C=C(\CCC(=O)O)c2nc3ccccc3s2)cc1[N+](=O)[O-]	-4	-7	-1	-1	-1	-3
Cc1ccc(Oc2ccc3c(c2)C(=O)N(c2ccc(S(=O)(=O)Nc4nccs4)cc2)C3=O)cc1	-2	0	93*	15	6	6
COc1ccccc1C(=O)Nc1nc(-c2ccc(S(=O)(=O)N3CCOCC3)cc2)cs1	4	65*	9	4	2	-4
CCN1CCN(c2cc(C)c3cc(NC(=S)N4CCN(c5ccccc5)CC4)ccc3n2)CC1	-6	56*	-8	-2	4	20*
Cc1cccc(N(C)S(=O)(=O)c2c[nH]c3ccc([N+](=O)[O-])cc23)c1	9	84*	6	0	9	1
CC(=O)Nc1ccc(-c2csc(NC(=O)C3CC(=O)N(c4ccc5c(c4)OCCO5)C3)n2)cc1 (centres undefined)	8	1	9	16*	4	-5
Clc1ccc(-[n+]2c(-c3cccc(Br)c3)[nH]c3nc4ccccc4nc32)cc1	3	-7	85*	-5	1	x
COc1ccc(C(C)=O)cc1COc1cc(C)c(Cl)c(C)c1	1	2	50*	-2	1	x
CCOC(=O)N1CCN(S(=O)(=O)c2ccc(C(=O)Nc3nnc(C)o3)cc2)CC1	2	3	-4	7	1	6
CC(=O)Nc1nc(-c2ccc([N+](=O)[O-])cc2)cs1	2	9	-7	-2	-1	-2
Cc1ccc(O)c(C(=O)CC(=O)c2ccc(Cl)cc2)c1	5	-17	96*	5	1	2
Cc1[nH]c2ccccc2c1/C=N\NC(=O)c1ccccc1Cl	x	-2	x	x	x	x
CCOC(=O)C1=C(c2ccccc2)Nc2ncnn2C1c1ccc(C(=O)O)cc1 (centres undefined)	-1	-2	-1	-4	-3	-3
Cc1cc(C2=NNC(=NC3CC3)SC2)c(C)n1-c1ccccc1F	2	4	6	14	2	0
CC(/C=C1\SC(=S)N(CCC(=O)Nc2ccc(O)cc2)C1=O)=C\c1ccccc1	1	2	28	15*	2	2
Oc1c(Br)cc(Br)cc1/C=N/c1nc2c(s1)CCCC2	6	2	51*	9	2	3
COc1ccccc1OCCCOc1ccc(/C=C2\SC(=O)NC2=O)cc1OC	10	11	37	13	3	6
O=C1NN(c2ccccc2)C(=O)/C1=C/c1ccc(Sc2cccc3ccccc23)o1	-2	0	50*	9	1	-4
COc1ccccc1OC(C)C(=O)Nc1nc(-c2ccc(S(=O)(=O)N3CCOCC3)cc2)cs1 (centres undefined)	-1	3	11	0	4	-1
CCc1nnc(NC(=O)c2sc3nc4c(cc3c2N)CCCCC4)s1	1	2	30	2	2	2
CN(c1ccccc1)S(=O)(=O)c1cccc(NC(=O)CN2C(=O)NC3(CCCC3)C2=O)c1	x	-6	x	x	x	3
O=C(CSc1ccc(Cl)cc1)N1CCN(c2ccc([N+](=O)[O-])cc2Cl)CC1	1	23	12	3	2	0
